Each structure is given as a SMILES string. The whole screen tested about 39,000 compounds, of which about 1,500 (3.8%) were called active. This is one part of a sample in which actives are shown more often than they occur.

In this test the test system is HSkMC (human skeletal muscle cells). Kind of test: cytotoxicity call (relative viability < 0.9). The note with it: 10 µM.
Consider `C[C@H](CO)N1C[C@H](C)[C@H](CN(C)Cc2ccc(Cl)c(Cl)c2)Oc2ccc(NS(=O)(=O)c3ccc(F)cc3)cc2CC1=O`, for which the cytotoxicity call is “inactive”.

As for `C[C@H](O)C#Cc1ccc2c(c1)O[C@@H](CN(C)C(=O)Cc1ccccn1)[C@H](C)CN([C@@H](C)CO)S2(=O)=O`, the cytotoxicity call is “inactive”.

As for `C[C@H](CO)N1C[C@H](C)[C@H](CN(C)Cc2ccc(Cl)c(Cl)c2)Oc2c(NC(=O)Nc3ccc(F)cc3)cccc2C1=O`, the cytotoxicity call was “inactive”.

Regarding `C[C@H]1[C@H](C)CC[C@]2(C(=O)O[C@@H]3O[C@H](CO[C@@H]4O[C@H](CO)[C@@H](O[C@@H]5O[C@@H](C)[C@H](O)[C@@H](O)[C@H]5O)[C@H](O)[C@H]4O)[C@@H](O)[C@H](O)[C@H]3O)CC[C@]3(C)C(=CC[C@@H]4[C@@]5(C)C[C@@H](O)[C@H](O)[C@@](C)(CO)[C@@H]5[C@H](O)C[C@]43C)[C@H]12`, the cytotoxicity call is “inactive”.

On to `Cc1noc(C)c1NC(=O)N(C)C[C@H]1OCCCC[C@@H](C)Oc2ccc(NS(=O)(=O)c3ccccc3)cc2C(=O)N([C@H](C)CO)C[C@H]1C`, for which the cytotoxicity call was “inactive”.

On to `C[C@@H]1CN([C@@H](C)CO)C(=O)c2cc(NC(=O)c3ccccc3)ccc2O[C@@H](C)CCCCO[C@H]1CN(C)S(=O)(=O)c1cccs1`, for which the cytotoxicity call is “inactive”.

As for `C[C@H](CO)N1C[C@H](C)[C@@H](CN(C)Cc2ccncc2)Oc2c(NS(=O)(=O)c3ccccc3)cccc2C1=O`, the cytotoxicity call is “inactive”.

Regarding `C[C@@H]1CN([C@@H](C)CO)C(=O)Cc2cc(NC(=O)Cn3cnnn3)ccc2O[C@@H]1CN(C)CC1CC1`, the cytotoxicity call is “inactive”.

Turning to `C[C@@H]1CCCCO[C@H](CN(C)Cc2ccc(Cl)c(Cl)c2)[C@H](C)CN([C@@H](C)CO)C(=O)c2cc(NC(=O)c3ccccc3)ccc2O1`, the cytotoxicity call is “inactive”.

`C[C@H](CO)N1C[C@H](C)[C@H](CN(C)C(=O)Nc2cccc3ccccc23)Oc2c(NS(=O)(=O)c3ccc(F)cc3)cccc2C1=O`: the cytotoxicity call was “active”.

For `C[C@@H]1CN([C@@H](C)CO)C(=O)c2cccc(NC(=O)Nc3ccc(C(F)(F)F)cc3)c2O[C@H]1CN(C)C(=O)Nc1ccc2c(c1)OCO2`, the cytotoxicity call is “inactive”.

On to `CCC(C)C1OC2(C=CC1C)CC1CC(CC=C(C)C(OC3CC(OC)C(OC4CC(OC)C(O)C(C)O4)C(C)O3)C(C)C=CC=C3COC4C(OC)C(C)=CC(C(=O)O1)C34O)O2` (stereo not drawn), for which the cytotoxicity call is “active”.

As to `C[C@@H]1CN([C@@H](C)CO)C(=O)Cc2cc(NC(=O)Cc3cn(C)c4ccccc34)ccc2O[C@@H]1CN(C)Cc1ccc(-c2ccccc2)cc1`, the cytotoxicity call is “inactive”.

On to `C=CCNC1=C2C[C@H](C)C[C@H](OC)[C@@H](O)[C@H](C)/C=C(\C)[C@H](OC(N)=O)[C@H](OC)/C=C/C=C(\C)C(=O)NC(=CC1=O)C2=O`, for which the cytotoxicity call was “active”.

Turning to `CC1OC(OC2C(O)CC(OC3C(O)CC(OC4CCC5(C)C(CCC6C5CCC5(C)C(C7=CC(=O)OC7)CCC65O)C4)OC3C)OC2C)CC(O)C1O` (stereo not drawn), the cytotoxicity call is “active”.

As to `C[C@H](CO)N1C[C@H](C)[C@@H](CN(C)Cc2ccccc2)Oc2c(NC(=O)Nc3ccc(C(F)(F)F)cc3)cccc2C1=O`, the cytotoxicity call is “inactive”.

For the compound `O=C(C[C@H]1C[C@@H]2c3cc(NC(=O)Nc4ccc(C(F)(F)F)cc4)ccc3O[C@@H]2[C@H](CO)O1)NC1CCCCC1`, the cytotoxicity call was “inactive”.

In the case of `CC1=C2C/C=C(\C)[C@H](O[C@H]3O[C@@H](CO)[C@@H](O)[C@@H](O)[C@@H]3O)C/C=C(\C)C[C@@H]2OC1=O`, the cytotoxicity call is “inactive”.

As for `CCC(=O)Nc1ccc2c(c1)OC[C@@H](C)N(C(=O)CN1CCOCC1)C[C@H](C)[C@H](OC)CN(C)C2=O`, the cytotoxicity call was “inactive”.

Turning to `C[C@@H](NC(=O)C[C@H]1C=C[C@H](NC(=O)CN2CCOCC2)[C@H](CO)O1)c1ccccc1`, the cytotoxicity call was “inactive”.

Consider `O=C(C[C@H]1CC[C@@H]2[C@H](COC[C@H](O)CN2Cc2ccccc2F)O1)N[C@H]1CCN(Cc2ccccc2)C1`, for which the cytotoxicity call is “inactive”.

With `C[C@@H]1CN([C@@H](C)CO)S(=O)(=O)c2ccc(C#Cc3ccccc3)cc2O[C@H]1CN(C)C(=O)Cc1ccccn1`, the cytotoxicity call is “inactive”.

Take `C[C@@H]1CN([C@@H](C)CO)C(=O)c2cc(NC(=O)Nc3ccc(C(F)(F)F)cc3)ccc2O[C@@H](C)CCCCO[C@H]1CN(C)CC1CCCCC1`: the cytotoxicity call was “inactive”.

`CC(C)N1CCOC[C@@]2(C1)CN(S(C)(=O)=O)CCO2`: the cytotoxicity call was “inactive”.

On to `C=CC[C@H](CC(=O)N(CCO)Cc1ccccc1)C(=O)NC[C@H](OC(=O)[C@@H](CC=C)Cc1ccc(F)cc1)c1ccccc1`, for which the cytotoxicity call was “active”.

For the compound `CC(=O)O[C@H]1C[C@@]2(C)[C@@H](C[C@@H](O)[C@@H]3[C@@]4(C)CC[C@@H](O)[C@@H](C)[C@@H]4CC[C@@]32C)/C1=C(/CCC=C(C)C)C(=O)O`, the cytotoxicity call is “inactive”.

Take `Cc1c(C)c2ccc(O[C@@H]3O[C@H](CO)[C@H](O)[C@H](O)[C@H]3O)cc2oc1=O`: the cytotoxicity call is “inactive”.

As to `CN1CCCCC[C@@H]1C(=O)O`, the cytotoxicity call was “inactive”.

`C[C@@H]1CCCCO[C@H](CN(C)C(=O)Cc2ccccc2)[C@H](C)CN([C@H](C)CO)C(=O)c2cc(NS(=O)(=O)c3ccc(Cl)cc3)ccc2O1`: the cytotoxicity call was “inactive”.

In the case of `COc1ccc2c3c(n(c2c1)C)[C@H](CO)N(C[C@]13CCN(CC1)C(=O)c1ccccc1)C(=O)Nc1ccccc1F`, the cytotoxicity call is “active”.

On to `C[N+](C)(CCOc1ccccc1)Cc1ccccc1.O=C(O)c1cc2ccccc2c(Br)c1O`, for which the cytotoxicity call is “inactive”.

With `CC[C@@H]1OC(=O)[C@H](C)[C@@H](O[C@H]2C[C@@](C)(OC)[C@@H](O)[C@H](C)O2)[C@H](C)[C@@H](O[C@@H]2O[C@H](C)C[C@H](N(C)C)[C@H]2O)[C@](C)(O)C[C@@H](C)/C(=N\OCOCCOC)[C@H](C)[C@@H](O)[C@]1(C)O`, the cytotoxicity call is “inactive”.

Turning to `CCCNC(=O)c1cc2c(c(-c3cccc(-c4cc5ccccc5o4)c3)n1)[C@@H](CCO)N(C(=O)NC(C)C)C2`, the cytotoxicity call is “inactive”.

Regarding `Nc1ccc(-n2cc(CCC(=O)NO)nn2)cc1`, the cytotoxicity call was “inactive”.

On to `C[C@@H]1CN([C@H](C)CO)C(=O)Cc2cc(NC(=O)C3CCCCC3)ccc2O[C@H]1CN(C)Cc1ccc(Oc2ccccc2)cc1`, for which the cytotoxicity call was “inactive”.

Take `CC(=O)OC1CCC2(C)C(CCC3C2CCC2(C)C3CC3OC4(CCC(C)CO4)C(C)C32)C1` (stereo not drawn): the cytotoxicity call was “inactive”.

In the case of `C[C@@H]1CCCCO[C@H](CN(C)C(=O)c2ccncc2)[C@H](C)CN([C@H](C)CO)C(=O)c2cc(NS(=O)(=O)c3ccc(Cl)cc3)ccc2O1`, the cytotoxicity call was “inactive”.

In the case of `C[C@@H]1CN([C@H](C)CO)C(=O)Cc2cc(NC(=O)Nc3ccccc3)ccc2O[C@H]1CN(C)Cc1ccc(Cl)c(Cl)c1`, the cytotoxicity call is “active”.

With `CCN(CC)CCNC(=O)COc1ccc(OC)cc1.Cl`, the cytotoxicity call was “inactive”.

As to `O=C(O)CCCN1C(=O)c2cccc3cccc(c23)C1=O`, the cytotoxicity call is “inactive”.

As for `NCC1OC(OC2C(CO)OC(OC3C(O)C(N)CC(N)C3OC3OC(CN)C(O)C(O)C3N)C2O)C(N)C(O)C1O.O=S(=O)(O)O.O=S(=O)(O)O.O=S(=O)(O)O` (stereo not drawn), the cytotoxicity call is “inactive”.

On to `C=C1C2CCC3(C)C(c4ccoc4)OC(=O)CC13OC1CC(=O)C(C)(C)C(C(O)C(=O)OC)C12C` (stereo not drawn), for which the cytotoxicity call was “inactive”.

As for `C[C@@H]1CN([C@H](C)CO)C(=O)Cc2cc(NS(=O)(=O)c3cccs3)ccc2O[C@H]1CN(C)Cc1ccc(Cl)c(Cl)c1`, the cytotoxicity call is “active”.

On to `C[C@@H]1CN([C@H](C)CO)C(=O)c2cc(C#CC3(O)CCCC3)cnc2O[C@H]1CN(C)C(=O)Cc1ccccc1`, for which the cytotoxicity call was “inactive”.

With `C[C@@H]1CN([C@H](C)CO)C(=O)Cc2cc(NC(=O)CCCCCC(=O)Nc3ccccc3N)ccc2O[C@H]1CN(C)Cc1ccc(C(F)(F)F)cc1`, the cytotoxicity call was “inactive”.

On to `CN(C)C(=O)c1cccc(-c2cccc(-c3nc(C(=O)NC4CCCCC4)cc4c3[C@H](CCO)N([S@@](=O)C(C)(C)C)C4)c2)c1`, for which the cytotoxicity call is “inactive”.

For `C[C@@H]1O[C@@H](O[C@H]2[C@H](O[C@H]3[C@H](O)[C@@H](O[C@@H]4O[C@H](CO)[C@@H](O)[C@H](O)[C@H]4O)[C@H](O[C@H]4CC[C@]5(C)[C@H]6CC[C@]78OC[C@@]9(CCC(C)(C)C[C@@H]97)[C@H](O)C[C@@]8(C)[C@]6(C)CC[C@H]5C4(C)C)O[C@@H]3C(=O)O)O[C@H](CO)[C@H](O)[C@@H]2O)[C@H](O)[C@H](O)[C@H]1O`, the cytotoxicity call was “active”.

In the case of `CC[C@H](C)[C@H]1O[C@]2(CC[C@@H]1C)C[C@@H]1C[C@@H](C/C=C(\C)[C@@H](O[C@H]3C[C@H](OC)[C@@H](O[C@H]4C[C@H](OC)[C@@H](O)[C@H](C)O4)[C@H](C)O3)[C@@H](C)/C=C/C=C3\CO[C@@H]4[C@H](O)C(C)=C[C@@H](C(=O)O1)[C@]34O)O2`, the cytotoxicity call was “active”.

The values are drawn from the antibiotic and cytotoxicity screens of Wong et al. (2023).
